Assay results published in PubChem BioAssay AID1159580 (chemical genetic matrix, 2015).
Values joined by “and” are separate entries in the source; they are usually repeats but may differ in a detail not shown here. Identical values can stand only once. Among all 5,500 compounds or so, about 2,000 (36%) were called active. Inconclusive results (about 18%) are left out. No stated cut-off is given here; in the data, active means normalized growth mostly below about 0.91 (no sharp cut-off); inconclusive means no clear call, values can overlap the other calls; inactive means mostly above about 0.92. Some of the results follow.

Experiment: chemical genetic growth profiling, strain panel (AID 1159580);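 further: tested at 20 µM; growth read once vehicle control cultures reached saturation at 30 °C; 1 = growth at the plate median or of vehicle wells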
Conditions: S. cerevisiae deletion strains, growth OD

Measured: normalized growth

COc1cc(Cc2cnc(N)nc2N)cc(OC)c1OC
inactive: locus YAL013W, strain DEP1, stronger effect = lower value 1 and 1.03 | locus YAL021C, strain ccr4, stronger effect = lower value 1.02 | locus YAL026C, strain drs2, stronger effect = lower value 1.01 | locus YAL030W, strain snc1, stronger effect = lower value 1.01 | locus YAL040C, strain CLN3, stronger effect = lower value 0.987 | locus YBL061C, strain skt5, stronger effect = lower value 1.01 | locus YBR009C, strain hhf1, stronger effect = lower value 1.01 | locus YBR021W, strain FUR4, stronger effect = lower value 0.977 | locus YBR023C, strain chs3, stronger effect = lower value 1.01 | locus YBR171W, strain sec66, stronger effect = lower value 1.02 | locus YBR229C, strain ROT2, stronger effect = lower value 0.998 | locus YBR231C, strain swc5, stronger effect = lower value 1.01 | locus YBR279W, strain paf1, stronger effect = lower value 1.02 | locus YCL011C, strain gbp2, stronger effect = lower value 1.02 | locus YCL016C, strain dcc1, stronger effect = lower value 1.02 | locus YCL029C, strain bik1, stronger effect = lower value 0.982 | locus YCL061C, strain MRC1 (second series), stronger effect = lower value 0.992 | locus YCL069W, strain vba3, stronger effect = lower value 1.02 | locus YCR088W, strain abp1, stronger effect = lower value 1.02 | locus YDL005C, strain med2, stronger effect = lower value 1.02 | locus YDL035C, strain GPR1, stronger effect = lower value 1.03 | locus YDL040C, strain nat1, stronger effect = lower value 1.01 | locus YDL074C, strain BRE1, stronger effect = lower value 0.993 | locus YDL101C, strain DUN1, stronger effect = lower value 0.99 | locus YDL134C, strain PPH21, stronger effect = lower value 0.986 | locus YDL185W, strain tfp1, stronger effect = lower value 0.987 | locus YDL192W, strain arf1, stronger effect = lower value 0.99 | locus YDR001C, strain nth1, stronger effect = lower value 1.01 | locus YDR069C, strain doa4, stronger effect = lower value 1.03 | locus YDR101C, strain arx1, stronger effect = lower value 0.986 | locus YDR137W, strain rgp1, stronger effect = lower value 1.02 | locus YDR150W, strain NUM1, stronger effect = lower value 1 | locus YDR159W, strain sac3, stronger effect = lower value 0.977 | locus YDR162C, strain NBP2, stronger effect = lower value 1 | locus YDR195W, strain ref2 1 | locus YDR297W, strain sur2, stronger effect = lower value 1.01 | locus YDR318W, strain mcm21, stronger effect = lower value 0.99 | locus YDR334W, strain swr1, stronger effect = lower value 1.02 | locus YDR335W, strain msn5, stronger effect = lower value 1.02 | locus YDR363W, strain ESC2, stronger effect = lower value 0.991 | locus YDR388W, stronger effect = lower value 0.987 | locus YDR392W, strain spt3, stronger effect = lower value 0.984 | locus YDR502C, strain sam2, stronger effect = lower value 0.998 | locus YEL003W, strain gim4, stronger effect = lower value 1.02 | locus YEL037C, strain rad23, stronger effect = lower value 1.01 | locus YEL061C, strain CIN8 (second series), stronger effect = lower value 1.01 | locus YEL061C, strain CIN8, stronger effect = lower value 0.997 | locus YER002W, strain NOP16, stronger effect = lower value 0.968 | locus YER015W, strain faa2, stronger effect = lower value 1.02 | locus YER016W, strain bim1, stronger effect = lower value 1.01 | locus YER110C, stronger effect = lower value 0.988 | locus YER111C, strain swi4, stronger effect = lower value 1.03 | locus YER155C, strain BEM2 (second series), stronger effect = lower value 0.991 | locus YER155C, strain BEM2, stronger effect = lower value 0.989 | locus YER167W, strain BCK2, stronger effect = lower value 1.01 | locus YFR010W, strain ubp6, stronger effect = lower value 1.01 | locus YGL078C, strain dbp3, stronger effect = lower value 0.992 | locus YGL086W, strain mad1, stronger effect = lower value 1.01 | locus YGL167C, strain pmr1, stronger effect = lower value 1.02 | locus YGL173C, strain kem1, stronger effect = lower value 1.02 | locus YGL227W, strain vid30, stronger effect = lower value 1.01 | locus YGL240W, strain doc1, stronger effect = lower value 1.01 | locus YGL248W, strain PDE1, stronger effect = lower value 1 | locus YGL253W, strain hxk2, stronger effect = lower value 1.01 | locus YGR078C, strain PAC10, stronger effect = lower value 1.01 | locus YGR135W, strain pre9, stronger effect = lower value 0.985 | locus YGR229C, strain SMI1, stronger effect = lower value 1.04 | locus YGR252W, strain gcn5, stronger effect = lower value 1.07 | locus YHR013C, strain ard1, stronger effect = lower value 1.01 | locus YHR027C, strain rpn1, stronger effect = lower value 1.01 | locus YHR030C, strain SLT2, stronger effect = lower value 0.999 and 0.966 | locus YHR079C, strain IRE1 (second series), stronger effect = lower value 0.988 | locus YHR079C, strain IRE1, stronger effect = lower value 0.979 | locus YHR094C, strain hxt1, stronger effect = lower value 0.993 | locus YHR129C, strain ARP1, stronger effect = lower value 0.991 | locus YHR142W, strain chs7, stronger effect = lower value 1.03 | locus YHR200W, strain rpn10, stronger effect = lower value 0.989 | locus YIL066C, strain RNR3, stronger effect = lower value 1 | locus YIL073C, strain SPO22, stronger effect = lower value 0.995 | locus YIL125W, strain kgd1, stronger effect = lower value 1 | locus YIR030C, strain dcg1, stronger effect = lower value 0.991 | locus YJL092W, strain hpr5, stronger effect = lower value 1 | locus YJL095W, strain BCK1 (second series), stronger effect = lower value 1.01 | locus YJL095W, strain BCK1, stronger effect = lower value 0.988 and 0.98 | locus YJL115W, strain asf1, stronger effect = lower value 1.02 | locus YJL129C, strain trk1, stronger effect = lower value 1.01 | locus YJL134W, strain LCB3, stronger effect = lower value 0.999 | locus YJL154C, strain vps35, stronger effect = lower value 1.03 | locus YJL164C, strain tpk1, stronger effect = lower value 1.01 | locus YJL166W, strain qcr8, stronger effect = lower value 0.993 | locus YJL168C, strain set2, stronger effect = lower value 0.993 | locus YJL187C, strain SWE1 (second series), stronger effect = lower value 0.993 | locus YJL187C, strain SWE1, stronger effect = lower value 1.02 | locus YJR043C, strain POL32, stronger effect = lower value 1 | locus YJR066W, strain TOR1, stronger effect = lower value 0.929
